The values below come from PubChem BioAssay AID431 (Sanford-Burnham Center for Chemical Genomics, 2006).

Each structure is given as a SMILES string. Out of some 63,000 compounds screened, about 1,100 (1.7%) were called active. For the sample, actives were picked, then their nearest neighbours and some compounds at random. Entries with a potency or affinity are not part of this list. A number with no mark means an inactive call.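 The calls were made as follows: active = compounds whose percent cytotoxicity in the single-dose primary screen, scaled between solvent and toxic-drug controls, exceeds 50; inactive = the rest.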

A short description of the assay: viability loss of HPDE-C7K cells – cell-based, fluorescence, HTS, primary screen (AID 431).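 Also: 0% = DMSO solvent wells and 100% = doxorubicin-treated wells.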 Conditions: HPDE-C7K KRASV12 cells, Alamar Blue viability, 48 h; at 10 µM; stronger effect = higher value. (The colour change of resazurin is a common sign of viable cells or microbes.)
As for `CCOC(=O)Cn1c(=O)n(C2CCCC2)c(=O)c2ccccc21`, the cytotoxicity is -5.4%.
As for `COc1ccccc1C(=O)N1CCN(c2cccc(C(F)(F)F)c2)CC1`, the cytotoxicity was 62.5% (active).
The result for `O=C(c1cc(-c2cccs2)on1)N1CCOCC1` reads 2.8%; that for `CCOC(=O)c1cc(-c2ccc(/C=N\n3cnnc3)o2)ccc1Cl`, -11%; that for `N#Cc1c(NC(=O)CCN2C(=O)c3ccccc3C2=O)oc(-c2ccccc2)c1-c1ccccc1`, 2.4%.
As for `CCN(CC)S(=O)(=O)c1ccc(-c2nnc(SCC(=O)Nc3nc(C)cs3)o2)cc1`, the cytotoxicity is 20.5%.
Under `CSC1=C(C#N)C(c2ccc(Cl)cc2)C2=C(CC(C)(C)CC2=O)N1` (stereo not given) stands 2.7%.
In the case of `Cc1cccc(C)c1N(CC(=O)Nc1cccc(N(C)S(C)(=O)=O)c1)S(C)(=O)=O`, the cytotoxicity is -7.3%.
For the molecule `Cc1cccc(N2CCN(C(=O)c3cn(C)c(=O)c4c3c3ccccc3n4C)CC2)c1C`, the cytotoxicity is 88.5% (active).
Under `COc1ccc2nc(NC(=O)C3CCN(S(=O)(=O)c4cnc[nH]4)CC3)sc2c1` stands 14.5%.
Regarding `CC(C)(C)OC(=O)N1CCC[C@H]1C(=O)NCC1CCC(C(=O)O)CC1` (stereo not given in full), the cytotoxicity is 7.4%.
The result for `COC(=O)C1=C(C)NC(=O)C1(NC(=O)CN1CCCC1=O)C(F)(F)F` (stereo not given) reads 13.1%.
As to `Nn1c(Nc2ccccc2)nc2sc3c(c2c1=O)CCC3`, the cytotoxicity is 61.4% (active).
For the molecule `O=C(Nc1ccccc1C(=O)N1CCCC1)c1cccc(S(=O)(=O)N2CCCCCC2)c1`, the cytotoxicity is -4.2%.
On to `O=C(Nc1ccc2oc(Cc3ccc(Cl)cc3)nc2c1)c1cccnc1`, for which the cytotoxicity is 58.3% (active).
`CCC(C)C(NC(=O)c1ccccc1NC(=O)c1ccco1)C(=O)O` (stereo not given): the cytotoxicity was 1.4%.
For the molecule `O=C(O)CCC(=O)Nc1nnc(C(F)(F)F)s1`, the cytotoxicity was -6.4%.
As for `Cc1ccc(C(=O)NCCCC(=O)O)o1`, the cytotoxicity is -5%.
`Cc1ccc(Cl)cc1N1CCN(C(=O)c2cc3c(=O)n(C)c4ccccc4c3n2C)CC1`: the cytotoxicity is 38.6%.
For `CCOc1cc(C)c(Cl)cc1S(=O)(=O)n1cnc2ccccc21`, the cytotoxicity was 7.1%.
The result for `CC(C)=C1C2C=CC1C(C(=O)Nc1cc(C)ccc1C)C2C(=O)O` (stereo not given) reads -14.9%; that for `C=CCc1ccc(OCC(O)CN2CCCCC2C)c(OC)c1` (stereo not given), 22.6%; that for `CCC(c1nnnn1Cc1ccco1)N(CCc1ccccc1)Cc1cc2ccc(OC)cc2[nH]c1=O` (stereo not given), 50.4% (active).
Regarding `N#Cc1nc(COc2ccc(-c3ccccc3)cc2)oc1NCc1cccnc1`, the cytotoxicity is 83.1% (active).
`Cn1nc(-c2ccc(Cl)cc2)c2cc(C(=O)NCCCN3CCOCC3)sc21`: the cytotoxicity was 9.2%.
The result for `O=C(C1CCN(S(=O)(=O)Cc2ccccc2)CC1)N1CCN(c2ncccn2)CC1` reads 11.4%.
Turning to `CC(C)(C)C1CCc2onc(C(=O)Nc3cnn(Cc4ccc(F)cc4)c3)c2C1` (stereo not given), the cytotoxicity is 81.6% (active).
With `Cc1ccc2c(c1)-c1ccccc1S(=O)(=O)N2`, the cytotoxicity was 11.5%.
For the molecule `O=c1c2ccccc2c(/C=N/c2ncn[nH]2)c(O)n1Cc1ccccc1`, the cytotoxicity is 17.3%.
In the case of `CN(C)/C=C1\C(=O)c2ccc(N(C)C)nc2CC1c1ccccc1` (stereo not given), the cytotoxicity was 59.9% (active).
Under `O=S(=O)(Nc1ccc(S(=O)(=O)N2CCOCC2)cc1)c1ccccc1` stands 7.6%; under `O=C(c1c(Cl)nc2sccn12)N1CCN(c2cccc(Cl)c2)CC1`, 64.5% (active).
Take `CN(C)CCOc1nc(-c2ccccc2)nc2c1oc1ccccc12`: the cytotoxicity was 56.8% (active).
Regarding `COc1ccc(S(=O)(=O)N(C)CC(=O)NC2CCCC2)cc1Cl`, the cytotoxicity is -18%.
As to `CC1CCCCC1NC(=O)CSc1nc2ccccc2c(=O)n1Cc1ccco1` (stereo not given), the cytotoxicity was -6.9%.
In the case of `CCn1c(=O)cc(OCC(=O)NC2CCCCC2)c2ccccc21`, the cytotoxicity was -1.2%.
Under `COC(=O)c1cccc(NC(=O)CSc2nnc(COc3cccc(C)c3)n2C)c1` stands -15.1%.
Consider `CCSC(SCC)[C@H](O)[C@@H](O)[C@H](O)[C@H](O)CO`, for which the cytotoxicity was -20.9%.
With `COc1ccc(CCn2c(-n3nc(C)cc3C)nc3c2c(=O)[nH]c(=O)n3C)cc1`, the cytotoxicity is 52.6% (active).
As for `COCCn1nnnc1CN1CCC(NC(=O)c2ccc(Br)cc2)CC1`, the cytotoxicity was -2.4%.
As for `CC1(N2CCOCC2)CC2(O)C(=[N+]1[O-])CCc1c2no[n+]1[O-]` (stereo not given), the cytotoxicity is 58.3% (active).
For the molecule `COC(=O)c1[nH]c2ccc(C)cc2c1NS(=O)(=O)c1ccc(F)c(C)c1`, the cytotoxicity was 10.9%.
In the case of `O=C(O)c1cc(NCc2c(F)cccc2Cl)ccc1N1CCOCC1`, the cytotoxicity was -14.3%.
Under `CCN1CCN(CC(=O)n2c3c(c4ccccc42)CC(C)CC3)CC1` (stereo not given) stands 16.2%; under `CCc1ccccc1NC(=O)CN(C)C(=O)CN1C(=O)NC2(CCCCCC2)C1=O`, 2.1%; under `Cc1nc2cc(-c3cccc(F)c3)nn2c(C)c1CCC(=O)N1CCN(c2ccccn2)CC1`, -4.7%.
Take `CC(C)(O)C1=NOC(c2ccccc2)C1` (stereo not given): the cytotoxicity was 6.7%.
With `C=CCn1c(=N)n(CC(=O)OC)c2ccccc21`, the cytotoxicity is 8.1%.
Take `Cc1ccc(C)c(Cn2c(=O)n(CCC(=O)NCc3ccco3)c(=O)c3ccccc32)c1`: the cytotoxicity is 3%.
For the molecule `Nc1ccc(CCS(N)(=O)=O)cc1`, the cytotoxicity is 12.4%.
Regarding `N#Cc1nc(Cc2ccccc2)oc1NCc1cccnc1`, the cytotoxicity was -11.2%.
In the case of `CCN=C1SC(C(N)=O)CC(=O)N1CC` (stereo not given), the cytotoxicity is 0.6%.
As for `CCN(C(=O)CSc1nnc(Cn2nnc3ccccc32)o1)c1nc(-c2ccccc2)cs1`, the cytotoxicity is -0.5%.
Take `Cc1[nH]nc2c1C(C(C)C)C(C#N)=C(N)O2` (stereo not given): the cytotoxicity was 7.9%.
In the case of `O=C1CCCc2nc(N3CCN(c4ccccc4)CC3)ncc21`, the cytotoxicity is 20.9%.
Consider `CCCn1c(NC(=O)c2ccc(C)cc2)nc2ccccc21`, for which the cytotoxicity is -46.1%.
As to `COc1ccc(CNC(=O)C2CCCN2S(=O)(=O)c2ccc(S(=O)(=O)N(C)C)cc2)cc1` (stereo not given), the cytotoxicity is -14.8%.
`Cc1cc2c(c(=O)n1CCN(C)C)C(c1ccc(Cl)cc1)C(C#N)=C(N)O2` (stereo not given): the cytotoxicity was -10.1%.
For `Cc1cc(NCCN2CCOCC2)n2ncc(-c3ccc(Cl)cc3)c2n1`, the cytotoxicity is 17%.
Turning to `CC(C)CNC(=O)c1c(N)n(/N=C/c2cccnc2)c2nc3ccccc3nc12`, the cytotoxicity was 1.6%.
With `C=CCNC(=O)c1ccccc1NS(=O)(=O)c1ccc(SC)cc1`, the cytotoxicity is 26.3%.
The result for `Cc1ccc(-c2nnc(N3CCN(S(C)(=O)=O)CC3)c3ccccc23)cc1` reads -3.8%; that for `CCC(=O)O[C@@H]1CC(=O)O[C@H](C)CC=CC=C[C@@H](O)[C@H](C)C[C@H](CC=O)[C@H](O[C@H]2O[C@H](C)[C@@H](O[C@H]3C[C@@](C)(O)[C@@H](OC(=O)CC)[C@H](C)O3)[C@H](N(C)C)[C@H]2O)[C@H]1OC`, -0.4%; that for `CCOC(=O)c1c(C)oc2ccc(NS(=O)(=O)c3ccc4c5c(cccc35)C(=O)N4)cc12`, 69.9% (active).
For `CC1(C)Cc2c(c(N3CCOCC3)nc3snc(Br)c23)CO1`, the cytotoxicity was -11%.
As for `Cc1cc(C)c(S(=O)(=O)Nc2ccc(O)cc2)cc1C`, the cytotoxicity is 13%.
For `Cc1cccc2cc(C#N)c(SCC(=O)N3CCC(C)CC3)nc12`, the cytotoxicity was 2.7%.
As for `N#CCCn1c(-c2nonc2NC(=O)c2ccccc2Cl)nc2ccccc21`, the cytotoxicity is 41.9%.
Consider `Cc1cccc(-n2c(SCC(=O)Nc3nonc3C)nnc2-c2ccoc2C)c1`, for which the cytotoxicity was -13.8%.
With `CC(C)(C)C1CCC2(CC1)C(C#N)=C(SCC(=O)NC1CCCCC1)NC(=O)C2C#N` (stereo not given), the cytotoxicity was 54.5% (active).
Turning to `CCc1cc(C(=O)Cc2nc3ccccc3[nH]2)c(O)cc1O`, the cytotoxicity was 20%.
Regarding `COc1ccc(CC(=O)Nc2cccc(-c3nnc(-c4ccc(C)cc4)o3)c2)cc1OC`, the cytotoxicity was 18.8%.
For the molecule `COc1ccc(C2C3=C(CCCC3=O)Nc3nc(SCc4ccccc4)nn32)cc1OC` (stereo not given), the cytotoxicity was -8.6%.
`Cc1ccc(-c2nnn(CC(=O)N(Cc3cccs3)C(C(=O)NC(C)(C)C)c3ccco3)n2)o1` (stereo not given): the cytotoxicity was -2.9%.
For the molecule `Cn1cc(/C=N/n2cnc3sc4c(c3c2=O)CCCC4)c2ccccc21`, the cytotoxicity was 7.8%.
`COCCn1nnnc1C(c1ccc(OC)cc1OC)N1CCN(c2ccccc2)CC1` (stereo not given): the cytotoxicity was 11.2%.
Take `CCCNS(=O)(=O)c1ccc(CCC(=O)N2CCOCC2)cc1`: the cytotoxicity is 3.7%.
Take `CCCc1[nH]n(-c2nc3ccccc3s2)c(=O)c1C=NCCN1CCOCC1`: the cytotoxicity was 24.1%.
The result for `Cc1ccc(CNC(=O)CCS(=O)(=O)c2ccc(Br)s2)o1` reads -4.2%; that for `COc1cc(Cl)c(C)cc1NC(=O)CSc1nnc(-c2ccccn2)n1Cc1ccco1`, -4.6%.
In the case of `CCCCCC/C(=N/O)c1ccccn1`, the cytotoxicity was 51.6% (active).
Consider `CCn1c2ccccc2c2cc(/C=N/n3cnnc3)ccc21`, for which the cytotoxicity is 16.2%.
Regarding `CCOc1ccc(NS(=O)(=O)c2cc(Cl)ccc2OC)cc1`, the cytotoxicity was -5.4%.
The result for `CCn1c(SCC(=O)Nc2ccc(S(N)(=O)=O)cc2)nnc1-c1cccc(OC)c1` reads 6.1%; that for `CCCOC(=O)Nc1nc2ccccc2o1`, -0.4%.
Take `COc1ccc(N2CCN(C(=O)c3ccc(-n4nc(C)cc4C)cc3)CC2)cc1`: the cytotoxicity was 2.6%.
For the molecule `O=C(Nc1ccc(S(=O)(=O)N2CCCc3ccccc32)cc1)C1CCCO1` (stereo not given), the cytotoxicity was 12.3%.
For the molecule `Cc1ccc(S(=O)(=O)c2c(C)nn(C(C)(C)C)c2OC(=O)C2CCCC2)cc1`, the cytotoxicity is -5.1%.
For the molecule `O=c1cc(-c2ccccc2)[nH]n1-c1nc2ccccc2s1`, the cytotoxicity was 79% (active).
Regarding `CCSc1nc2c(c(=O)n(C)c(=O)n2C)n1Cc1ccc(Cl)cc1`, the cytotoxicity was 1.1%.
Take `Oc1c(CN2CCCCC2)cc(COCc2ccccc2)c2cccnc12`: the cytotoxicity was 2.2%.
With `Cc1occc1-c1nc(-c2ccccn2)no1`, the cytotoxicity is -13.5%.
`O=C(Nc1ccc(O)cc1)c1ccc(C(=O)c2ccccc2)o1`: the cytotoxicity is -1.3%.
On to `O=C(Nc1nc2c(s1)CCc1ccccc1-2)c1cccs1`, for which the cytotoxicity was -14.1%.
Regarding `CCOC(=O)N1CCN(C(=O)c2ccc3c(c2)sc2nc(-c4ccccc4)cn23)CC1`, the cytotoxicity is 6.1%.
Under `O=C1N(CC(=O)N2CCc3ccccc32)CCN1Cc1ccccc1Cl` stands -7.2%.
For the molecule `N#Cc1c(NC(=O)Cn2c(=O)oc3ccccc32)oc(-c2ccccc2)c1-c1ccccc1`, the cytotoxicity is 52% (active).
On to `CC(=O)c1ccccc1OCCCN1CCCCC1`, for which the cytotoxicity is 1.2%.
The result for `CCCCOc1ccc(-c2nnn(CC(=O)NCc3ccco3)n2)cc1` reads 50.9% (active); that for `CCCc1nc(NCc2ccco2)c(C#N)c2c1COC(C)(C)C2`, 1.1%; that for `COc1ccc(C2=NOC(C(=O)NCc3ccc(F)cc3)C2)cc1` (stereo not given), 43%.
Take `CCCOC(=O)C1=C(C)NC2=C(C(=O)C(C(=O)OC)C(C)C2)C1c1ccc(N(CC)CC)cc1` (stereo not given): the cytotoxicity is -15.1%.
`CCOC(=O)c1c(-c2cccs2)csc1NC(=O)CCCC(=O)O`: the cytotoxicity was 25.9%.
Take `CCOc1ccccc1-c1nnc(SCC(=O)Nc2ccccc2)o1`: the cytotoxicity is -17.6%.
Under `O=C(CSc1nnnn1C1CCCCC1)NCCc1ccccc1` stands 4.8%.
